# Bioassay records: PubChem BioAssay, National Center for Advancing Translational Sciences (NCATS)
# This is a sample that favours compounds with a hit; in the whole collection about 2.9% have one here.
# S2 tox: Viability Counterscreen for Primary qHTS for Inhibitors of ATXN expression. 0.49% of 400,000 active. Potency, µM (top dose mostly 56.7 µM), usual class: cytotoxic. S2 cells (HEK-293 line with an ATXN2-luciferase reporter) viability, CellTiter-Fluor protease fluorescence, 24 h. AID 651635, 2014; also: nearly all actives have a fitted effect of over 40% in size
# Nrf2 ARE act: qHTS of Nrf2 Activators; 0.31% of 410,000 active; AREc32 ARE-luciferase reporter (MCF7-derived line), luminescence, 24 h; AID 624171, 2012; Potency, µM (series often up to 46.1 µM), inactives show top-dose activation, actives largely listed as activators; also: % of control where 0% means no effect; nearly all actives have a fitted effect of over 65% in size
#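 ARE activation measured as luciferase luminescence (Steady-Glo, 30 min RT) in AREc32_Fluc cells after 24 hr compound exposure at 37 deg C, 5% CO2; cells seeded overnight at 1000/well in OPTI-MEM, 5% FBS.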
# Nrf2 block: Nrf2 qHTS screen for inhibitors; A549 ARE-Fluc reporter, luciferase luminescence, 18-24 h; Potency, µM (series often up to 46 µM), for inactives: at the top dose activity change, negative = inhibition, most hits filed as inhibitors; 2.1% of 360,000 active; AID 504444, 2011; also: % is scaled to controls: 0 for no effect and ±100 for the full control effect; nearly all actives have a fitted effect of over 60% in size
#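 Cells were seeded and rested 2 h, then exposed to compounds for 18-24 h. CellTiter-Fluor was read first as a viability measure. BugLite was added 15 min before the final luminescent read of ARE-luciferase activity in A549 cells.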
# ATXN2 expr inh: Primary qHTS for Inhibitors of ATXN expression. AID 1745845, 2022. Potency, µM (highest dose often 57 µM), for inactives: at the top dose activity change, negative = inhibition, most hits filed as inhibitors. 0.72% of 360,000 active. HEK-293 ATXN2-luciferase reporter, luminescence, 24 h; also: % is scaled to controls: 0 for no effect and ±100 for the full control effect; nearly all actives have a fitted effect of over 55% in size
#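 ATXN2-luciferase reporter cells (luciferase flanked by upstream and downstream ATXN2 gene portions) were treated 24 h at 37 °C with compounds at up to 57 uM. SteadyGlo luminescence gave expression; GF-AFC fluorescence gave viability.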
# A549 tox: Nrf2 qHTS screen for inhibitors: counterscreen for cytotoxicity; 0.16% of 390,000 active; A549 ARE-Fluc cells, CellTiter-Fluor viability, 18-24 h; Potency, µM (series often up to 46 µM), for inactives: top-dose activity change, negative = cytotoxicity, most hits filed as inhibitors; also: % is scaled to controls: 0 for no effect and ±100 for the full control effect
#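 A549 ARE_Fluc cells in 5% FBS OPTI-MEM were exposed to compounds in concentration-response for 18-24 h at 37 deg C. Viability was read by CellTiter-Fluor fluorescence (Ex 405/Em 525) after 30 min, before the luciferase read.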
# * marks the source's active call; other numbers are inactive results; i = inactive; u = inconclusive; x = not tested or not shown; [ ] = another dose, or the depositor's remark. Calls follow the shape of the dose curve; as a rule, active = well fitted curve in the direction sought with a large enough effect; inconclusive = small, poorly fitted or top-dose-only effect, or another doubt; inactive = no such curve, though single readings can be large; an effect the other way counts as inactive or inconclusive. Potency is read from the fitted curve at half-maximal effect.
SMILES,S2 tox,Nrf2 ARE act,Nrf2 block,ATXN2 expr inh,A549 tox
c1ccc(C[n+]2ccc3ccccc3c2)cc1,i,-0.7%,u,-19.4%,-10.3%
Cc1cc(SCC(=O)N/N=C/c2ccc(O)c(O)c2)nc2ccccc12,u,9.3%,24.4%,-9.8%,-8.4%
COc1ccc(C(CC(=O)c2ccc(O)cc2)S(=O)(=O)c2ccc(C)cc2)cc1 (stereo not drawn),i,12.6µM*,6.5%,74.5%,-15.2%
Brc1ccc(N/N=C(/N=Nc2nn[nH]n2)c2ccccc2)cc1,x,-0.7%,10.3µM*,x,u
CC1(C)Cc2c(C#N)c(SCC(=O)c3ccccc3)nc(N3CCOCC3)c2CS1,i,-0.4%,16.4µM*,-1.0%,-18.1%
CC(C)N(C(=O)N1CCN(c2ccnc3cc(Cl)ccc23)CC1)C(C)C,u,3.4%,9.2µM*,25.1µM*,-3.6%
c1ccc(CNc2ncnc3sccc23)cc1,i,4.0%,9.7%,x,-5.7%
Cc1[nH]c2c(ccc3cccnc32)c1C,i,3.3%,-7.6%,4.3%,-4.9%
CN1CCN(CC#CCn2c3ccccc3c3ccccc32)CC1,u,3.1%,-21.0%,25.1µM*,u
C[C@@]12C(=O)N(c3cccc(F)c3)C(=O)N1[C@H](c1ccc(F)cc1)[C@@H]1C(=O)N(C3CCCCC3)C(=O)[C@@H]12,i,0.0%,-16.0%,9.2%,-5.7%
COc1ccccc1Nc1c2ccccc2nc2ccccc12,x,3.8%,14.6µM*,-14.8%,u
Cc1noc(C)c1-c1ccc2ncnc(NCc3ccc(F)cc3)c2c1,x,x,-10.8%,x,2.7%
CCC(=O)c1ccc(OCc2ccccc2)c(OC)c1,i,3.6%,u,74.1%,0.0%
CC[C@@H]1CC2=C(C(=O)OC(C)(C)O2)[C@H](c2ccc(Cl)cc2)O1,u,0.0%,x,2.8%,x
CC(=O)Nc1nc(-c2ccccc2)c(-c2ccccc2)o1,i,3.2%,4.9%,x,3.5%
Cc1ccc(NC(=O)c2ncn(CC(=O)N[C@H](C)c3cccc4ccccc34)n2)cc1C,i,6.5%,-19.9%,-15.3%,u
CCOC(=O)c1c(NC(=O)COC(=O)Cc2ccccc2[N+](=O)[O-])sc(C(=O)N(C)C)c1C,i,-0.6%,7.3%,1.0%,4.7%
O=C(/C=C\c1ccccc1OC(=O)c1ccccc1F)c1cc2ccccc2o1,i,11.2µM*,u,55.2%,u
CCCC(/C=C/c1ccc(OC(C)=O)cc1)=C1/c2ccccc2C(=O)N1c1ccccc1,x,11.2µM*,-5.7%,-0.9%,-13.3%
CCc1sc(C(=O)Nc2nc(-c3ccccn3)cs2)cc1C,i,5.9%,u,25.1µM*,-12.4%
Cc1ccc(N(C(=O)c2snc(C(N)=O)c2N)C(C(=O)NCCC(C)C)c2ccco2)cc1 (stereo not drawn),i,0.4%,23.1µM*,-2.9%,u
COc1ccc(Br)cc1Cn1nnc(C(=O)Nc2ccc(C)cc2C)c1N,u,-0.1%,16.4µM*,u,-25.0%
CC(=O)N1CCc2cc(S(=O)(=O)NCCC3=CCCCC3)ccc21,i,-0.9%,3.66µM*,u,-11.1%
CS(=O)(=O)n1nc(OC(=O)c2cccc3ccccc23)cc1N,i,14.1µM*,-6.4%,10.0%,-6.0%
O=[N+]([O-])c1cc(S(=O)(=O)Nc2ccccc2)ccc1Nc1ccccc1,i,7.1%,25.9µM*,-10.6%,u
SMILES,S2 tox,Nrf2 ARE act,Nrf2 block,ATXN2 expr inh,A549 tox
O=c1cc(-c2ccncc2)oc2c1ccc1ccccc12,u,3.4%,18.4µM*,u,-14.3%
CC1(C)CC(=O)C2=C(C1)OC1=C(C(=O)CC(C)(C)C1)C2c1ccc(O)c([N+](=O)[O-])c1,u,-1.1%,-12.0%,x,-11.3%
Cc1nc(N2CCCCC2)sc1C(=O)c1ccc(SCCO)c([N+](=O)[O-])c1,i,4.3%,20.6µM*,-8.6%,u
O=C(CNC(=O)c1cccc(F)c1)OCc1cc(=O)n2cc(Br)ccc2n1,u,2.4%,3.9%,5.1%,0.3%
O=C1C=CC(=O)N1Cc1ccccc1,u,7.9%,16.4µM*,u,u
O=C(CSc1nc2ccccc2s1)N/N=C/c1ccco1,i,5.01µM*,-2.2%,8.3%,-0.7%
Cn1c(/C=C/c2ccc(Br)cc2)c([N+](=O)[O-])c(=O)n(C)c1=O,u,3.1%,20.6µM*,u,u
COc1cc2c(cc1OC)CN(c1ccc3ccccc3n1)CC2,i,2.3%,-22.8%,-7.4%,2.3%
Cc1ccnc2nc(C(=O)OCC(=O)N(Cc3ccccc3)C(C)C)nn12,i,0.3%,3.7%,x,-2.5%
COc1ccc(C(=O)Nc2ccc(S(=O)(=O)NC(C)=O)cc2)cc1[N+](=O)[O-],i,0.5%,21.8%,-19.3%,0.2%
CCN(CC(=O)Nc1ccc(NC(C)=O)cc1)C(=O)CCCc1nc2ccccc2s1,i,-0.6%,2.2%,1.7%,-4.6%
O=c1c(-c2ccco2)[n+]([O-])c2ccccc2n1OCc1ccccc1,i,3.16µM*,13.8%,x,-0.1%
Cn1c(=O)c2[nH]c(CCCCc3nc4ccccc4[nH]3)nc2n(C)c1=O,i,-0.7%,0.3%,-7.7%,0.4%
COc1cccc(NC(=O)c2cc3c(=O)n(Cc4cccnc4)ccc3nc2C)c1,i,9.8%,-12.9%,6.1%,6.1%
CCc1ccc2c(c1)C(=O)CCC2,i,0.5%,27.9%,-2.2%,-0.3%
CCOC(=O)N1CCC(NC(=O)C2CCCN(Cc3nc(-c4cccc(Cl)c4)oc3C)C2)CC1 (stereo not drawn),i,0.7%,16.4µM*,-7.0%,-15.5%
Cc1cc(C)c(-c2csc(NC(=O)/C=C/c3cccs3)n2)c(C)c1,i,2.7%,23.1µM*,u,-16.2%
CC(=O)N1CCc2cc(S(=O)(=O)NC3CCCc4ccccc43)ccc21 (stereo not drawn),i,3.5%,6.31µM*,-17.3%,-7.7%
Nc1nc(SCC(=O)O)c2[nH]cnc2n1,x,x,-1.5%,x,-2.2%
